# Reference: PubChem BioAssay AID777 (Sanford-Burnham Center for Chemical Genomics, 2007)
# The campaign covered roughly 96,000 compounds. About 19,000 (20%) were called active. The list is a sample of the results. Unmarked numbers belong to inactive results.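 The calls were made as follows: active = blocking of liver enzyme CYP2C9 beyond about 50% at 5 µM (limit read from the data); inactive = the rest.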
# Molecular target: Cytochrome P450 2C9 (Homo sapiens) (UniProt P11712)
# Assay: blockers of cytochrome P450 2C9 activity – biochemical, luminescence, ADME assay, primary screen (AID 777)
# Details: CYP2C9 Supersomes, luciferin-H conversion, at 5 µM, active compounds read high
# Sequence of Cytochrome P450 2C9 (Homo sapiens) (P11712 whole entry, looked up): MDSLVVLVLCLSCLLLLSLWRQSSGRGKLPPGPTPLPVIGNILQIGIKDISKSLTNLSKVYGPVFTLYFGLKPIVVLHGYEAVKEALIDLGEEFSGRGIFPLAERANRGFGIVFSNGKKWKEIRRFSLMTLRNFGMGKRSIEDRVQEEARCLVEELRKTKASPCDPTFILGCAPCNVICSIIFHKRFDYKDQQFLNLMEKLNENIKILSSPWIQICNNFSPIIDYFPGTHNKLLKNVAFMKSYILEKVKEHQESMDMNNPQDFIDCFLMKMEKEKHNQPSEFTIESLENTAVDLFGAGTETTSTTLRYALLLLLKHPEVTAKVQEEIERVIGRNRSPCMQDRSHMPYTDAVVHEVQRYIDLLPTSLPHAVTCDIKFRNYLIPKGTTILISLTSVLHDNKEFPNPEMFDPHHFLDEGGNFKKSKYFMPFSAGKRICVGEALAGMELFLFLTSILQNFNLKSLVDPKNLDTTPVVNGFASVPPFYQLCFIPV
row,SMILES,inhibition
1,CCCC(C(=O)n1nc(C)cc1C)C(NS(=O)(=O)c1ccc(C)cc1)c1ccccc1 (stereo not drawn),-1.9%
2,Cn1c(=NC(=O)C2CC2)sc2cc(F)cc(F)c21,-15.8%
3,c1ccc2cc3[nH]c(CN4CCCCC4)nc3cc2c1,41.8%
4,Cc1cc(C)c2c(-n3cccc3)c(NC(=O)OCc3ccccc3)sc2n1,13.2%
5,CCc1c(-c2ccccc2)nc(N)c(C#N)c1-c1cccs1,21.7%
6,Cc1ccccc1C(=O)Nc1cccc(-c2nnc(SCC(=O)O)n2C)c1,-11.4%
7,O=C(CSc1ncccn1)NCCc1ccccc1,17%
8,O=c1c2ccccc2nc2n1C(CSc1ccc(Cl)cc1)CN2 (stereo not drawn),-1.6%
9,COc1cccc(OCCOc2cccc(/C=N/n3cnnc3)c2)c1,40%
10,O=C(CCCCn1c(=O)[nH]c2ccccc2c1=O)NCc1ccc2c(c1)OCO2,69% (active)
11,CCOC(=O)c1ccn(-c2nc(-c3ccco3)cc(C(F)(F)F)n2)n1,62% (active)
12,CCOc1ccccc1NC(=O)CCN1CCN(S(=O)(=O)c2ccc(OC)cc2)CC1,41.4%
13,O=C1N=C2SCCN2/C1=C\c1c(Cl)cccc1Cl,8.7%
14,CC(=O)NC(C)(C)C1CC=C(C)/C(=N\O)C1 (stereo not drawn),-8.6%
15,CCOC(=O)N1CCN(C(=O)c2ccc(S(=O)(=O)c3ccc(C)cc3)c(NC(C)=O)c2)CC1,-6.9%
16,Cc1ccc(SCCN2C(=O)NC(C)(C)C2=O)cc1,68.6% (active)
17,CCOc1ccc(OCc2ccc(C(=O)Nc3cccc(C)n3)o2)cc1,40.9%
18,COc1ccc(CCNS(=O)(=O)c2ccc(Cl)s2)cc1OC,87.3% (active)
19,O=C1c2cccc3cccc(c23)N1CN1CCN(c2ccccn2)CC1,-43%
20,CNC(=O)CSc1nnc(CCc2ccccc2)n1-c1ccccc1,-17.6%
21,COc1ccc2c(c1OC)C(=O)c1ccccc1C2=O,21.6%
22,Cc1ccc(-n2c(=O)cc(N3CCN(Cc4ccccc4)CC3)[nH]c2=O)cc1,22.1%
23,CCOC(=O)c1oc2ccccc2c1NC(=O)c1cccs1,20.2%
24,Nc1nonc1C(=O)NCCc1ccccc1,-8.7%
25,COc1ccc(C(=O)CN(C(=O)c2ccc(Cl)cc2)N2C(=O)c3ccccc3C2=O)cc1,49.5%

row,SMILES,inhibition
1,O=C(O)c1ccc(-n2cccc2)cc1O,4.7%
2,Fc1ccccc1CCNc1nnnn1-c1ccccc1,31.4%
3,CC(=O)c1ccc(-n2nnnc2SCC(=O)N2CCN(C(=O)c3ccco3)CC2)cc1,5.3%
4,Nc1nc(SCCOc2ccccc2)n[nH]1,-8.6%
5,Cc1nn(-c2cc(Cl)ccc2N)c(=O)c2ccccc12,2.2%
6,Cc1cccn2c(=O)c3cc(C#N)c(=O)n(CCCN4CCOCC4)c3nc12,47%
7,COc1cc(OC)cc(C(=O)NC2CCN(C(=O)N3c4ccccc4Sc4ccccc43)CC2)c1,41.4%
8,CCOC(=O)c1[nH]c2ccc(OC)cc2c1NC(=O)N1CCOCC1,-9.2%
9,C=CCn1c(SCc2c(C(=O)OC)sc(N)c2C(=O)OC)nnc1-c1ccc(Cl)cc1,79% (active)
10,COc1ccc(-c2cc(C3CCN(c4ncccc4[N+](=O)[O-])CC3)[nH]n2)cc1,97.2% (active)
11,S=c1[nH]nc(-c2ccco2)n1/N=C/c1ccc(Br)s1,-24.6%
12,c1ccc2c(CNn3cnnc3)cccc2c1,-2.3%
13,Cn1nc(C(F)(F)F)c2cc(NC(=O)OCC(C)(C)C)sc21,-4.4%
14,CCOc1ccc(-c2cn(S(=O)(=O)c3cccc4nsnc34)nc2N)cc1,62.6% (active)
15,Clc1ccc(Cl)c(Oc2ccc(Oc3nc(Cl)ccc3Cl)cc2)n1,-102%
16,CC(N)C12CC3CC(CC(O)(C3)C1)C2 (stereo not drawn),-4%
17,C=CCn1c(SCCOc2ccc(OC)cc2)nnc1C(NC(=O)c1ccc(OC)cc1)C(C)C (stereo not drawn),58.8% (active)
18,Cc1cccc(-c2noc(-c3ccc(F)cc3)n2)c1,8.5%
19,COc1ccc(NC(=O)CN(C)S(=O)(=O)c2ccccc2)cc1OC,21.2%
20,CCOC(=O)c1ccc(NC(=O)CSc2nnc(COc3ccccc3OC)n2C)cc1,11.7%
21,Cc1cccc(NC(=O)C(C)N2C(=O)C3C4CC(C(Br)C4Br)C3C2=O)c1 (stereo not drawn),51.6% (active)
22,NC(=O)CSC1=Nc2ccccc2C2=NC(CCC(=O)NCc3ccc(F)cc3)C(=O)N12 (stereo not drawn),16.8%
23,O=C(C1CCN(S(=O)(=O)c2cccs2)CC1)N1CCCCCC1,34.9%
24,Cc1cccc(C)c1NC(=O)CCCSc1nnc(-c2ccco2)n1-c1ccccc1,25.6%
25,COc1ccc(C2OC(=O)CC2C(=O)NC(C)C)cc1 (stereo not drawn),3.6%

row,SMILES,inhibition
1,Cc1ccc(S(=O)(=O)NCc2nc3ccccc3c(=O)n2N)cc1,-7.2%
2,COc1ccc(-n2c(SC)nc(O)cc2=O)cc1,-81.1%
3,Cc1cc(C(=O)OCC(=O)Nc2ccc(F)c(F)c2)c(C)o1,61.2% (active)
4,Cn1c(-c2ccco2)nc2cc3ccccc3cc21,26.1%
5,CC(=O)Oc1ccc(C)cc1N1C(=O)c2ccc(C(=O)O)cc2C1=O,-17.9%
6,COc1ccc(C(=O)NC(=S)NNC(=O)CCc2ccccc2)cc1,33.8%
7,Cc1ccc(S(=O)(=O)NCC(=O)N(CC(=O)NC(C)(C)C)Cc2cccs2)cc1,-0.5%
8,COC(=O)c1cc(NC(=O)C2C3C=CC(C3)C2C(=O)O)cc(C(=O)OC)c1 (stereo not drawn),64.3% (active)
9,CC(C)C(=O)N1c2ccccc2NC2=C(C(=O)CCC2)C1c1ccc(N(C)C)cc1 (stereo not drawn),16.8%
10,CCC(=O)N1CCc2cc(S(=O)(=O)NC(C(=O)N3CCc4ccccc4C3)C(C)C)ccc21 (stereo not drawn),27%
11,CC(=O)c1cn(CCCCCCCCCCn2cc(C(C)=O)c(=O)[nH]c2=O)c(=O)[nH]c1=O,3.4%
12,CCOc1cc(CNCCN(C)C)c(Cl)cc1OCC(=O)NCCc1ccccc1,22.3%
13,CCS(=O)(=O)n1nc(-c2ccccc2)nc1SCc1ccccc1,87.9% (active)
14,Cn1c(SCc2c(F)cccc2Cl)nnc1-c1cnccn1,-6%
15,CCOc1cc(C(=S)N2CCOCC2)ccc1O,-10.2%
16,COC(=O)C1=C(C)N(C)C(C)=C(C(=O)OC)C1c1cccc(Br)c1,93.8% (active)
17,COc1ccccc1NC(=S)NC(=O)C(C)C,12.2%
18,Cc1cc(C)c2cc(CN(Cc3cccs3)Cc3nnnn3CC3CCCO3)c(=O)[nH]c2c1 (stereo not drawn),75.5% (active)
19,Cc1cc(C)c([N+](=O)[O-])cc1-c1ccc(/C=N/NC(=O)c2nonc2N)o1,22.2%
20,Cc1cccc(C(=O)NCCCN2CCCC2=O)c1,-4%
21,O=C(CSc1nnc(-c2ccc(NS(=O)(=O)c3ccccc3)cc2)o1)NCC1CCCO1 (stereo not drawn),92.2% (active)
22,Cn1c(/C(C#N)=C2/CCCCCN2)nc2ccccc21,29.5%
23,Cc1cccc(NC(=O)CSc2nnc(-c3ccco3)o2)c1,29.1%
24,CC1CCC2(CC1)NC(=O)N(CC(=O)c1cccn1C)C2=O (stereo not drawn),-21.9%
25,COc1ccc(C)cc1N(C)C(=O)c1coc(=O)c2ccccc12,33.1%

row,SMILES,inhibition
1,Cc1ccc(C(=O)COc2cccc(NC(=O)c3ccco3)c2)cc1,32.1%
2,CCCCC(=O)N1CC2(C)CN(C(=O)CCCC)CC(C)(C1)C2=O,-4%
3,COc1cccc(N(CC(=O)NCCSc2ccccn2)S(C)(=O)=O)c1,38.4%
4,COc1ccc(C(=O)NN(C)c2nc(-c3ccccc3)cc(C)c2S(C)(=O)=O)cc1,13.3%
5,O=C(CSCc1ccc(Cl)cc1)N1CCCCC1,-83.2%
6,C=CCn1c(=S)[nH]c2nc3c(cc2c1=O)COC(C)(C)C3,31.2%
7,O=c1ccc2cc(S(=O)(=O)N3CCN(c4ccccc4)CC3)ccc2o1,5.5%
8,CC1(C)CCCC2=C1CC1C(=O)N(c3ccccc3)C(=O)C1C2 (stereo not drawn),90.7% (active)
9,O=C(CCSc1ccccc1)NCCSc1ccccn1,41.7%
10,Cc1cc(NC(=O)/C=C/C(=O)N(c2ccccc2C)C(C(=O)NC2CCCC2)c2ccc(F)cc2)no1 (stereo not drawn),25.2%
11,COCCCNC(=O)CCc1nc2cccnc2n1Cc1ccc(OC)cc1,-1.2%
12,CCOC(=O)c1c(C)oc2ccc(OCC(=O)N(CC)CC)cc12,-13.4%
13,c1ccc2c(c1)OCC(CNc1ncnc3nc[nH]c13)O2 (stereo not drawn),10.3%
14,CC1CC(C)CN(S(=O)(=O)c2cccc(C(=O)N3C(=O)c4cccc(N)c4C3=O)c2)C1 (stereo not drawn),13.8%
15,Cn1c(CNC(=O)C(C)(C)C)nc2ccccc21,-13.1%
16,O=C(Nc1ccc(Cl)cc1)N1CCc2[nH]c3ccccc3c2C1,14.2%
17,O=S(=O)(NCc1ccccn1)c1ccc(F)cc1,-1.3%
18,COc1c(O)cccc1-c1nnn(CCC(=O)OCC(=O)c2ccccc2)n1,29%
19,Cc1cc(=O)[nH]c(SCc2cc(Cl)ccc2OC(F)F)n1,76.4% (active)
20,CC(C)COC(=O)C1C2C=CC3(CN(C(C)c4ccc(Br)cc4)C(=O)C13)O2 (stereo not drawn),9.2%
21,CCOC(=O)CNC(=O)CSc1nnc(COc2ccc(Cl)cc2)n1CC,19.6%
22,CCC(=O)NC(NCC1CCCO1)C(Cl)(Cl)Cl (stereo not drawn),15.6%
23,O=C(NCc1cccnc1)c1ccc(CS(=O)(=O)c2ccc(Br)cc2)o1,95.6% (active)
